Source: PubChem
Only some compounds are listed: those with a hit (about 19% of all), similar ones and a draw of the others.
BCR signal inh – qHTS Assay to Find Inhibitors of Chronic Active B-Cell Receptor Signaling; ABC-DLBCL IkBa-CBG/CBR reporter, luminescence ratio, 4 h; Potency, µM (series often up to 46.1 µM), inactives show at the highest dose activity change, negative = inhibition, hits mostly inhibitors; 340,000 compounds, 0.05% hits; AID 493014, 2011; active means well fitted inhibition curve with a large enough effect in the signal ratio, with a control signal flat, not every such curve was filed as active; inconclusive means small, poorly fitted or top-dose-only effect, or effect the other way, or a change in a side signal; the % refers to the signal ratio;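 further: potency means the concentration at half of the fitted maximal effect; plate controls were basal doxycycline-induced cells for no effect and cells given 10 µM MG132 for full effect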
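Doxycycline induced both beetle luciferases in TMD8 lymphoma cells; IKK-driven degradation limits the IkappaBalpha-fused green signal, while red luminescence normalises for cell number and nonspecific effects. Compounds tested up to 46 uM, 4 hrs.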
TDP1 cell CPT – qHTS for Inhibitors of human tyrosyl-DNA phosphodiesterase 1 (TDP1): qHTS in cells in presence of CPT. AID 686979, 2013. chicken DT40 Tdp1-/-;hTDP1 cells + 20 nM CPT, ATP luminescence, 48 h. Potency, µM (doses to about 46.2 µM), without a hit: at the top dose activity change, negative = growth inhibition, actives largely listed as inhibitors. 420,000 compounds, 12% hits; further: potency means the concentration at half of the fitted maximal effect; on the % scale 0 is the no-effect control and ±100 the full control effect; nearly all actives have a fitted effect of over 55% in size
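Chicken DT40 Tdp1-/- cells complemented with human TDP1, 400 cells/well, exposed to compounds plus 20 nM camptothecin for at least 48 h at 37 C; viability read as ATP content by CellTiter-Glo luminescence.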
SW480 rereplic – A quantitative high throughput screen for small molecules that induce DNA re-replication in SW480 colon adenocarcinoma cells; SW480 DNA re-replication, Hoechst DNA content imaging, 48 h; AID 624297, 2012; Potency, µM (series often up to 46.1 µM), without a hit: top-dose re-replication activation, most hits filed as activators; 340,000 compounds, 1.8% hits; further: potency means the concentration at half of the fitted maximal effect; % of control where 0% means no effect; nearly all actives have a fitted effect of over 55% in size
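Image-based DNA-content assay: after two days of treatment, nuclei were labelled with the DNA dye Hoechst and imaged, and hits were compounds raising the count of nuclei showing high fluorescence intensity.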
TDP1 cell noCPT – qHTS for Inhibitors of human tyrosyl-DNA phosphodiesterase 1 (TDP1): qHTS in cells in absence of CPT; Potency, µM (top dose mostly 46.2 µM), without a hit: at the top dose activity change, negative = growth inhibition, actives largely listed as inhibitors; DT40 Tdp1-/- hTDP1 cells, no CPT, ATP luminescence, 48 h; 420,000 compounds, 15% hits; further: potency means the concentration at half of the fitted maximal effect; on the % scale 0 is the no-effect control and ±100 the full control effect; nearly all actives have a fitted effect of over 55% in size
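A cellular qHTS used chicken DT40 cells lacking endogenous Tdp1 but carrying stably transfected human TDP1. Compounds were applied without camptothecin, and cell growth kinetics were judged by ATP-dependent luminescence after ≥48 hr.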
IL-1B inflam inh – qHTS for Inhibitors of Inflammasome Signaling: IL-1-beta AlphaLISA Primary Screen; THP-1 LPS/ATP IL-1B secretion, AlphaLISA, 16 h; hits give low values; activity change, % at 57.5 µM; 360,000 compounds, 4.7% hits; in the data active means activity change below about -50%; inconclusive means mostly about -30% to -49%; further: on the % scale 0 is the no-effect control and ±100 the full control effect
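Secreted IL-1B measured by AlphaLISA bead assay after 16 h compound exposure of THP-1 cells; compounds (final up to 57.5 uM) added 1 h before LPS (250 ng/mL) and ATP (1.25 mM) stimulation; lower signal means less secretion.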
MCF10A rerep – A quantitative high throughput screen for small molecules that induce DNA re-replication in MCF 10a normal breast cells; 350,000 compounds, 2.9% hits; Potency, µM (top dose mostly 46.1 µM), inactives show at the highest dose activity, positive = re-replication, most hits filed as activators; MCF 10A DNA re-replication, Hoechst nuclear intensity, 48 h; further: potency means the concentration at half of the fitted maximal effect; % of control where 0% means no effect; nearly all actives have a fitted effect of over 50% in size
The depositor's hits bear a star; ? = inconclusive; . = no result given; [ ] = dose if it differs, or a comment. Unless noted, the call rests on the fitted dose curve; in most records, active means well fitted curve in the direction sought with a large enough effect; inconclusive means small, poorly fitted or top-dose-only effect, or another doubt; inactive means no such curve, though single readings can be large; an effect the other way counts as inactive or inconclusive.

SMILES	BCR signal inh	TDP1 cell CPT	SW480 rereplic	TDP1 cell noCPT	IL-1B inflam inh	MCF10A rerep
O=C(NCCN1Cc2ccccc2OC(c2ccccc2F)C1)c1ccco1 (configuration not stated)	.	13%[9.04 µM]	.	?	.	.
COc1cc(/C=N/NC(=O)c2ccccc2O)ccc1OCC(=O)Nc1ccccc1	?	?	-5%	?	14	?
CCOC(=O)c1cnc(-c2ccccc2)nc1Oc1ccc(Cl)cc1	14%	-8%	-1%	?	23	-10%
O=C1C(Br)=C(c2ccccc2)C(c2ccccc2)=C1c1ccccc1	.	0.58µM*	2.9µM*	0.92µM*	-13	3.7µM*
Cc1oc(-c2cccc(Cl)c2)nc1CN1CCC(C(=O)NCC2CCCO2)CC1 (configuration not stated)	1%	-14%	-6%	-1%	-8	-2%
CC(=O)/C=C1\OCc2ccccc21	.	14%	.	25%	-4	.
Cc1oc(-c2ccccc2Cl)nc1CS(=O)CC(=O)NCCCN1CC(C)CC(C)C1 (configuration not stated)	0%	-17%	-3%	22%	?	4%
CN1CCN(C(=O)C2=C[C@H](c3coc4ccccc4c3=O)C[C@H](OCc3ccc(CO)cc3)O2)CC1	-1%	-12%	-6%	-15%	-5	13%
Cc1ccc(CCNC(=O)c2cc3cc4cc(C)ccc4nc3s2)cc1	.	-8%	.	-7%	.	.
CC(C)=CCc1c(O)cc2oc3c(CC=C(C)C)c(O)c(O)c(CC=C(C)C)c3c(=O)c2c1O	-10%	?	14%	21µM*	2	?
O=C(NC1CCN(Cc2ccccc2)CC1)c1ccc2c(c1)[nH]c(=O)n2Cc1ccc(F)cc1	7%	?	?	?	-77*	29%
COc1cccc(C(=O)Nc2cc(C)nn2-c2ccccc2)c1OC	1%	?	2%	23µM*	1	-1%
O=C(COc1nsnc1N1CCOCC1)N/N=C/c1ccccc1O	0%	4.6µM*	18µM*	2.6µM*	48	?
Cc1cc(C(=O)CCC(=O)Nc2cccc(F)c2)c(C)s1	.	?	.	?	-1	.
COC(=O)COc1ccc2c(c1)O/C(=C\c1cccc([N+](=O)[O-])c1)C2=O	?	18µM*	7%	13µM*	-1	0%
Cc1[nH]c(=O)[nH]c(=O)c1S(=O)(=O)Nc1cccc(Cl)c1C	.	-1%	.	11%	.	.
COc1ccc(C(=O)Nc2ccccc2C(=O)NCc2cccnc2)cc1	0%	15µM*	?	?	-29	4%
CC(=O)Nc1cccc(-c2csc(Nc3cc(C)ccn3)n2)c1	?	?	-6%	?	-96*	0%
CC1CCCC(NC(=O)Cn2cc(Br)ccc2=O)C1C (configuration not stated)	-4%	?	-2%	2%	4	0%
COC(=O)c1ccc(NC(=O)c2c(C(=O)Nc3ccccc3)sc3nc(C)cc(=O)n23)cc1	5%	-4%	-5%	0%	-10	-2%
Cc1ccc(C(C)(C)NC(=O)C2CCC(=O)N(CC3CCCCC3)C2)cc1 (configuration not stated)	-3%	?	-17%	1%	15	0%
CC1=C(C(=O)N(C(C)C)C(C)C)CC(CC(=O)NC(c2ccccc2)c2ccccc2)C(=O)N1CCCN1CCCC1=O (configuration not stated)	.	-14%	.	-19%	-10	.
Cc1ccc2[nH]c(CSc3nnc(NC(=O)COc4ccccc4)s3)cc(=O)c2c1	.	-23%	.	-10%	.	.
COc1cccc(N2CCN(c3c(C#N)c(C(F)(F)F)nn3C)CC2)c1	12%	23µM*	-1%	8.2µM*	-51*	-7%
C(=C\c1ccccc1)/CN1CCN(C(c2cccc3ccccc23)c2nnnn2-c2ccc3c(c2)OCCO3)CC1 (configuration not stated)	.	13µM*	.	8.2µM*	-26	.
SMILES	BCR signal inh	TDP1 cell CPT	SW480 rereplic	TDP1 cell noCPT	IL-1B inflam inh	MCF10A rerep
COc1ccc(OC)c(Nc2nc(NCc3ccco3)nc(N)c2[N+](=O)[O-])c1	-21%	-6%	-42%	?	.	?
COc1ccc(OC)c(/C=C/C(=O)OCC(=O)NCc2cccs2)c1	0%	-10%	-7%	-4%	18	-9%
C/C(=N/Nc1nc(-c2ccccc2F)nc2ccccc12)c1ccccc1O	-9%	7.3µM*	1%	9.2µM*	-4	0%
Cn1c(=S)c2[nH]c(SCC3CCCO3)nc2n(C)c1=O (configuration not stated)	.	1.3µM*	?	1.2µM*	-88*	3%
CCC(c1nnnn1Cc1ccco1)N(CCc1ccccc1)Cc1cc2cc(C)ccc2[nH]c1=O (configuration not stated)	?	21µM*	0%	?	-52*	25%
Cc1onc(-c2c(F)cccc2Cl)c1C(=O)N(C)C1CCCCC1	4%	?	-12%	?	36	-18%
Cc1cccc(OCCCN2CCOCC2)c1	3%	14%	-1%	9%	4	1%
CCOC(=O)C1(Cc2cccc(OC)c2)CCN(Cc2cccc(OCC)c2O)CC1	-8%	23µM*	11%	16µM*	-90*	3%
CCCN1C(=O)C(O)(C2CC(=O)CC(C)(C)O2)c2ccccc21 (configuration not stated)	-2%	5.8µM*	16µM*	5.8µM*	28	?
Cc1ccc2[nH]cc(CCNC(=O)c3ccc4c(c3)OCO4)c2c1	?	-19%	?	-26%	-53*	1%
CCN(CC(=O)Nc1c(F)cccc1F)C(=O)C1CCN(C(=O)Nc2ccccc2)CC1	-2%	1%	-3%	5%	8	-5%
COC(=O)c1cc(CNC(=O)c2ccc(N3CCCC3)c([N+](=O)[O-])c2)ccc1OC	?	1%	-4%	-2%	-9	-34%
CCCN1CCc2c(sc3nc(SCC)n(-c4ccccc4)c(=O)c23)C1	-1%	?	5%	15µM*	-11	?
COc1cccc(Cn2cnc3c(NS(=O)(=O)c4cccc(Cl)c4Cl)c(C)c(C)cc32)c1	0%	21µM*	-4%	23µM*	?	18%
Clc1ccc(CCNc2nc3ccccc3c3nc(-c4ccccc4)nn23)cc1	.	?	.	12µM*	.	.
